About 79,000 compounds went through this panel and 15% of them were active in at least one assay; those are over-represented in the sample as a whole. Activity calls are given as the source filed them. No stated cut-off is given here; in the data, active means growth inhibition above about 70%; inactive means the rest.

The nature of this experiment: NCI Yeast Anticancer Drug Screen. Data for the sgs1 mgt1 strain (AID 161).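 Further: 0% = growth of cultures given vehicle only.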 The note with it: S. cerevisiae sgs1 mgt1 strain, at 50.0 µM, hits give high values. In outline:
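Percent growth inhibition was derived by comparing compound-exposed mutant yeast with vehicle-exposed cultures. The strain carries alterations in DNA damage repair.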
As for `CCCc1cc(=O)oc2c3c(c4c(c12)OC(C)(C)C=C4)OC(C)[C@H](C)[C@@H]3O` (stereo partly drawn), the growth inhibition is 32% (inactive).

As for `CCOC(=O)C(C)CC(C)C(=O)OCC` (stereo not drawn), the growth inhibition was -19.3% (inactive).

Turning to `O=C1CCSc2nc(-c3ccc4c(c3)OCO4)nn21`, the growth inhibition was -13.3% (inactive).

For `C#CCn1cc(F)c(=O)n(CC#C)c1=O`, the growth inhibition was -4.55% (inactive).

With `O=C1CCCS(=O)(=O)CCC1`, the growth inhibition was -8.2% (inactive).

Take `Clc1ccc(Cc2ccc(Br)cc2)cc1`: the growth inhibition is 38.5% (inactive).

With `Fc1cc(Cl)c(F)cc1Cl`, the growth inhibition was -18.2% (inactive).

Regarding `O=C(NCCCl)Oc1cccn(C(=O)NCCCl)c1=O`, the growth inhibition is -2.55% (inactive).

With `CCOC(=O)c1cnc2cc3c(cc2c1Nc1ccc2c(c1)OCO2)OCO3`, the growth inhibition is 6.85% (inactive).

With `CCn1c2ccccc2c2c(-c3ccccc3)cc3c(c21)C(=O)N(c1ccccc1)C3=O`, the growth inhibition was 3.45% (inactive).

For the compound `Fc1ccc2nncc(SCc3ccc(Cl)c(Cl)c3)c2c1`, the growth inhibition was 3.8% (inactive).

`CN1C(=O)C(/C=N/NC(=O)c2cccnc2)C(N)N(C)C1=O` (stereo not drawn): the growth inhibition was -4.8% (inactive).

As to `Cn1c(-c2ccccc2)c/c(=N\NS(C)(=O)=O)c2cc(S(=O)(=O)O)ccc21`, the growth inhibition was -0.25% (inactive).

On to `Cc1ccccc1NC(=O)c1ccc(C(=O)Nc2ccccc2C)cc1`, for which the growth inhibition was 9.2% (inactive).

As to `Nc1cc(C(=O)O)c(O)c(Cl)c1O`, the growth inhibition was 12.3% (inactive).

On to `Cc1ccc(N(C(=O)CC(=O)N/N=C/c2ccccc2O)C(=O)c2ccccc2)cc1`, for which the growth inhibition is -2.05% (inactive).

Take `O=NN(Cc1ccc(Cl)cc1)NC1=NCCN1`: the growth inhibition is 3.75% (inactive).

On to `CC(=O)c1cc(-c2ccccn2)c(=O)n2ccccc12`, for which the growth inhibition is -19.9% (inactive).

The record behind these values is PubChem BioAssay (NCI).
